Test results published in PubChem BioAssay AID1159580 (chemical genetic matrix, 2015).
About 2,000 (36%) of roughly 5,500 compounds were called active. Inconclusive results (about 18%) are left out. No stated cut-off is given here; in the data, active means normalized growth mostly below about 0.91 (no sharp cut-off); inconclusive means no clear call, values can overlap the other calls; inactive means mostly above about 0.92. This is one part of the list.

Experiment: chemical genetic growth profiling, strain panel (AID 1159580);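 further: tested at 20 µM; growth read once vehicle control cultures reached saturation at 30 °C; 1 = growth at the plate median or of vehicle wells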
Details: growth OD

Measured: normalized growth

COC(=O)C(N)CS (configuration not stated)
inactive: S. cerevisiae deletion strains, locus YJR075W, strain HOC1, stronger effect = lower value 0.977 | S. cerevisiae deletion strains, locus YKL009W, strain mrt4, stronger effect = lower value 1.02 | S. cerevisiae deletion strains, locus YKL068W, stronger effect = lower value 0.99 | S. cerevisiae deletion strains, locus YKL085W, strain MDH1 (second series), stronger effect = lower value 0.992 | S. cerevisiae deletion strains, locus YKL085W, strain MDH1, stronger effect = lower value 0.992 | S. cerevisiae deletion strains, locus YKL160W, strain elf1, stronger effect = lower value 1.02 | S. cerevisiae deletion strains, locus YKL190W, strain CNB1, stronger effect = lower value 0.998 | S. cerevisiae deletion strains, locus YKR001C, strain vps1, stronger effect = lower value 0.924 | S. cerevisiae deletion strains, locus YKR026C, strain gcn3, stronger effect = lower value 0.985 | S. cerevisiae deletion strains, locus YKR091W, strain srl3, stronger effect = lower value 0.99 | S. cerevisiae deletion strains, locus YLL001W, strain dnm1, stronger effect = lower value 0.948 | S. cerevisiae deletion strains, locus YLL026W, stronger effect = lower value 0.978 | S. cerevisiae deletion strains, locus YLL041C, strain sdh2, stronger effect = lower value 0.985 | S. cerevisiae deletion strains, locus YLR027C, strain aat2, stronger effect = lower value 0.988 | S. cerevisiae deletion strains, locus YLR039C, strain RIC1, stronger effect = lower value 0.897 | S. cerevisiae deletion strains, locus YLR058C, strain SHM2, stronger effect = lower value 0.99 | S. cerevisiae deletion strains, locus YLR102C, strain apc9, stronger effect = lower value 0.98 | S. cerevisiae deletion strains, locus YLR113W, strain HOG1, stronger effect = lower value 0.972 | S. cerevisiae deletion strains, locus YLR221C, strain rsa3, stronger effect = lower value 0.961 | S. cerevisiae deletion strains, locus YLR258W, strain gsy2, stronger effect = lower value 1 | S. cerevisiae deletion strains, locus YLR262C, strain YPT6 (second series), stronger effect = lower value 0.926 | S. cerevisiae deletion strains, locus YLR262C, strain YPT6, stronger effect = lower value 0.943 | S. cerevisiae deletion strains, locus YLR320W, strain mms22, stronger effect = lower value 0.92 | S. cerevisiae deletion strains, locus YLR330W, strain CHS5, stronger effect = lower value 0.993 | S. cerevisiae deletion strains, locus YLR342W, strain FKS1 (second series), stronger effect = lower value 0.938 | S. cerevisiae deletion strains, locus YLR342W, strain FKS1, stronger effect = lower value 0.984 | S. cerevisiae deletion strains, locus YLR357W, strain rsc2, stronger effect = lower value 0.947 | S. cerevisiae deletion strains, locus YLR370C, strain arc18, stronger effect = lower value 0.996 | S. cerevisiae deletion strains, locus YLR371W, strain rom2, stronger effect = lower value 0.967 | S. cerevisiae deletion strains, locus YLR384C, strain iki3, stronger effect = lower value 0.992 | S. cerevisiae deletion strains, locus YLR418C, strain cdc73, stronger effect = lower value 0.888 | S. cerevisiae deletion strains, locus YML016C, strain PPZ1, stronger effect = lower value 0.989 | S. cerevisiae deletion strains, locus YML032C, strain rad52, stronger effect = lower value 0.962 | S. cerevisiae deletion strains, locus YML120C, strain ndi1, stronger effect = lower value 0.949 | S. cerevisiae deletion strains, locus YML124C, strain tub3, stronger effect = lower value 0.985 | S. cerevisiae deletion strains, locus YMR058W, strain fet3, stronger effect = lower value 0.963 | S. cerevisiae deletion strains, locus YMR078C, strain ctf18, stronger effect = lower value 0.968 | S. cerevisiae deletion strains, locus YMR125W, strain sto1, stronger effect = lower value 1.01 | S. cerevisiae deletion strains, locus YMR129W, stronger effect = lower value 1 | S. cerevisiae deletion strains, locus YMR205C, strain PFK2, stronger effect = lower value 0.957 | S. cerevisiae deletion strains, locus YMR223W, strain ubp8, stronger effect = lower value 0.965 | S. cerevisiae deletion strains, locus YMR231W, strain pep5, stronger effect = lower value 0.981 | S. cerevisiae deletion strains, locus YMR263W, strain SAP30, stronger effect = lower value 0.984 | S. cerevisiae deletion strains, locus YMR307W, strain GAS1, stronger effect = lower value 1 | S. cerevisiae deletion strains, locus YNL067W, strain RPL9B, stronger effect = lower value 0.968 | S. cerevisiae deletion strains, locus YNL071W, strain lat1, stronger effect = lower value 0.968 | S. cerevisiae deletion strains, locus YNL128W, strain TEP1, stronger effect = lower value 0.983 | S. cerevisiae deletion strains, locus YNL153C, strain GIM3, stronger effect = lower value 0.991 | S. cerevisiae deletion strains, locus YNL183C, strain NPR1, stronger effect = lower value 1 | S. cerevisiae deletion strains, locus YNL209W, strain ssb2, stronger effect = lower value 1.01 | S. cerevisiae deletion strains, locus YNL233W, strain BNI4, stronger effect = lower value 0.955 | S. cerevisiae deletion strains, locus YNL248C, strain rpa49, stronger effect = lower value 0.984 | S. cerevisiae deletion strains, locus YNL250W, strain rad50, stronger effect = lower value 0.98 | S. cerevisiae deletion strains, locus YNL271C, strain bni1, stronger effect = lower value 0.98 | S. cerevisiae deletion strains, locus YNL298W, strain CLA4, stronger effect = lower value 0.991 | S. cerevisiae deletion strains, locus YNL322C, strain KRE1 (second series), stronger effect = lower value 1 | S. cerevisiae deletion strains, locus YNL322C, strain KRE1, stronger effect = lower value 1 | S. cerevisiae deletion strains, locus YNR049C, strain mso1, stronger effect = lower value 0.986 | S. cerevisiae deletion strains, locus YNR052C, strain pop2, stronger effect = lower value 0.973 | S. cerevisiae deletion strains, locus YOL006C, strain TOP1, stronger effect = lower value 0.896 | S. cerevisiae deletion strains, locus YOL012C, strain htz1 1.21 | S. cerevisiae deletion strains, locus YOL147C, strain pex11, stronger effect = lower value 0.984 | S. cerevisiae deletion strains, locus YOR001W, strain rrp6, stronger effect = lower value 0.929 | S. cerevisiae deletion strains, locus YOR061W, strain CKA2, stronger effect = lower value 0.989 | S. cerevisiae deletion strains, locus YOR069W, strain VPS5, stronger effect = lower value 0.991 | S. cerevisiae deletion strains, locus YOR070C, strain gyp1, stronger effect = lower value 0.999 | S. cerevisiae deletion strains, locus YOR080W, strain dia2, stronger effect = lower value 0.979 | S. cerevisiae deletion strains, locus YOR083W, strain WHI5, stronger effect = lower value 0.988 | S. cerevisiae deletion strains, locus YOR106W, strain vam3, stronger effect = lower value 0.949 | S. cerevisiae deletion strains, locus YOR136W, strain idh2, stronger effect = lower value 0.978 | S. cerevisiae deletion strains, locus YOR144C, strain elg1, stronger effect = lower value 0.979 | S. cerevisiae deletion strains, locus YOR184W, strain ser1, stronger effect = lower value 0.911 | S. cerevisiae deletion strains, locus YOR231W, strain MKK1, stronger effect = lower value 1 | S. cerevisiae deletion strains, locus YOR265W, strain rbl2, stronger effect = lower value 0.992 | S. cerevisiae deletion strains, locus YOR270C, strain vph1, stronger effect = lower value 0.805 | S. cerevisiae deletion strains, locus YOR290C, strain snf2, stronger effect = lower value 1.02 | S. cerevisiae deletion strains, locus YOR316C, strain cot1, stronger effect = lower value 0.987 | S. cerevisiae deletion strains, locus YPL051W, strain arl3, stronger effect = lower value 1.01 | S. cerevisiae deletion strains, locus YPL055C, strain LGE1, stronger effect = lower value 0.993 | S. cerevisiae deletion strains, locus YPL078C, strain atp4, stronger effect = lower value 1.01 | S. cerevisiae deletion strains, locus YPL106C, strain sse1, stronger effect = lower value 1.03 | S. cerevisiae deletion strains, locus YPL240C, strain hsp82, stronger effect = lower value 0.987 | S. cerevisiae deletion strains, locus YPL241C, strain CIN2, stronger effect = lower value 0.996 | S. cerevisiae deletion strains, locus YPL256C, strain CLN2, stronger effect = lower value 1.05 | S. cerevisiae deletion strains, locus YPR119W, strain clb2, stronger effect = lower value 0.977 | S. cerevisiae deletion strains, locus YPR141C, strain kar3, stronger effect = lower value 0.979 | S. cerevisiae deletion strains, locus YPR167C, strain met16, stronger effect = lower value 0.98 | S. cerevisiae deletion strains, strain wtn01, stronger effect = lower value 0.967 | S. cerevisiae strains, strain wild type, stronger effect = lower value 0.983
active: S. cerevisiae deletion strains, locus YLR268W, strain sec22, stronger effect = lower value 0.871 | S. cerevisiae deletion strains, locus YNL307C, strain MCK1, stronger effect = lower value 0.797 | S. cerevisiae deletion strains, locus YPR163C, strain tif3, stronger effect = lower value 0.887
